According to PubChem BioAssay:
Activity calls are given as the source filed them.

Tests used:
[1] = biological target: Albumin (Bos taurus) (UniProt P02769); assay: bovine serum albumin binders on microarray, profiling panel, artefact control for SMM control protein annotation, biochemical, small-molecule microarray, Alexa647 label, 635/667 nm fluorescence (AID 1118); conditions: BSA-A647 binding, fluorescence 635 nm, higher = more signal;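 further: score merges 667 nm emission intensity and signal-to-noise per printed compound spot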
[2] = small-molecule microarray binders of probe aXIP, primary screen, biochemical, NeuroSMM set, 635/667 nm fluorescence (AID 1119); conditions: higher = more signal, called active from +8 up or from −8 down;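 further: probe is the protein aXip251-270 applied at 1 µg/mL to compound-printed slides; binding of probe to printed compounds measured as 667 nm fluorescence plus signal to noise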
[3] = small-molecule binders of probe aNOTCH3, primary screen, biochemical, small-molecule microarray, 635/667 nm fluorescence (AID 1120); conditions: higher = more signal;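 further: probe is a biotin-tagged antibody raised against NOTCH3 rather than NOTCH3 protein; score merges spot fluorescence near 667 nm with spot signal to noise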
[4] = small-molecule binders of probe aNOTCH2, primary screen, biochemical, small-molecule microarray, 635/667 nm fluorescence (AID 1121); conditions: higher = more signal;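 further: score merges feature fluorescence read at 667 nm with its signal to noise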
[5] = biological target: Carbonic anhydrase 2 (Homo sapiens) (UniProt P00918); assay: CAII small-molecule binders, profiling panel, biochemical, small-molecule microarray, Alexa647-labelled CAII (AID 1122); conditions: CAII-A647 binding fluorescence, higher = more signal
[6] = COS7 lysate on small-molecule microarray, probe aHis, 635 nm (AID 1123); conditions: COS7 cell lysate, fluorescence, higher = more signal;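 further: z-score combines 667nm fluorescence intensity with signal-to-noise per printed compound spot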
[7] = compound binding in COS7 lysate, probe aLAP1, primary screen, cell lysate, small-molecule microarray (AID 1124); conditions: probe aLAP1, fluorescence, higher = more signal;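 further: lysate comes from COS7 cells expressing LAP1 and is applied at 0.3 µg/mL; score merges spot fluorescence near 667 nm with signal-to-noise over triplicate slides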
[8] = tested on: Sam68 (KHDRBS1); assay: Sam68 small-molecule binders, primary screen, biochemical, small-molecule microarray, 635 nm fluorescence (AID 1125); conditions: small-molecule microarray binding, higher = more signal;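 further: score merges 667 nm channel intensity with signal to noise over triplicate slides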
[9] = tested on: Chordin-like protein 2 (CHRDL2); assay: CHRDL2 small-molecule binders, primary screen, biochemical, small-molecule microarray, 635 nm fluorescence (AID 1126); conditions: small-molecule microarray binding, fluorescence 635 nm; higher = more signal;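 further: printed compound slides probed with Chrdl2 protein at 4 µg/mL for 1 h at 4 C; score merges 667 nm emission intensity with signal to noise over three replicate slides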
[10] = biological target: Concanavalin-A (Canavalia ensiformis) (UniProt P02866); assay: ConA small-molecule binders, primary screen, artefact control for SMM control protein annotation, biochemical, small-molecule microarray, Alexa647 label, 635 nm (AID 1127); conditions: ConA-A647 binding fluorescence, higher = more signal;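 further: z combines 667 nm emission intensity with signal-to-noise across three replicate slides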
[11] = anti-His antibody binders, primary screen, artefact control for SMM control protein annotation, biochemical, small-molecule microarray, 635 nm fluorescence (AID 1128); conditions: anti-His Alexa647 antibody binding, higher = more signal;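 further: score merges feature fluorescence with signal-to-noise for each printed compound spot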
[12] = tested on: Human papillomavirus type 1a E7 protein (residues 1-88); assay: HPV1a E7 small-molecule binders, primary screen, biochemical, small-molecule microarray, residues 1-88, 635 nm (AID 1129); conditions: small-molecule microarray binding, fluorescence 635 nm; higher = more signal
[13] = biological target: Focal adhesion kinase 1 (Homo sapiens) (UniProt Q05397); assay: small-molecule microarray binders of FAK, primary screen, biochemical, 635/667 nm fluorescence, BSA, DTT (AID 1130); conditions: PTK2 binding, 635 nm fluorescence, higher = more signal;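 further: composite of spot emission at 667 nm and signal to noise over triplicate slides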
[14] = tested on: Fibrinogen (Alexa647-labelled); assay: fibrinogen binders on compound microarrays, profiling panel, artefact control for SMM control-protein annotation, biochemical, small-molecule microarray, 635/667 nm fluorescence (AID 1131); conditions: fibrinogen-A647 binding fluorescence, higher = more signal;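 further: z-score merges 667 nm fluorescence with per-spot signal-to-noise over triplicate slides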
[15] = biological target: Follistatin (Homo sapiens) (UniProt P19883); assay: follistatin binders on small-molecule microarrays, primary screen, biochemical, small-molecule microarray, 635/667 nm fluorescence (AID 1132); conditions: FST binding, 635 nm fluorescence, higher = more signal
[16] = biological target: Fibroblast growth factor 2 (Homo sapiens) (UniProt P09038); assay: FGF2 binders on small-molecule microarrays, primary screen, biochemical, small-molecule microarray, 635/667 nm fluorescence (AID 1133); conditions: small-molecule microarray binding, FGF2, fluorescence 635/667; higher = more signal
[17] = mitochondrial membrane potential change in A549 cells, profiling panel, cell-based, JC-1 fluorescence, basal, 24 h, 100 nL (AID 1138); conditions: higher = more signal;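 further: A549 lung adenocarcinoma cells under basal conditions with no added stimulus; test concentration not given here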
[18] = tested on: Lefty1; assay: Lefty1 binders on small-molecule microarrays, primary screen, biochemical, small-molecule microarray, 635/667 nm fluorescence (AID 1139); conditions: small-molecule microarray binding, fluorescence 635/667; higher = more signal
[19] = tested on: wheat germ agglutinin (Triticum aestivum), Alexa647-labelled; assay: wheat germ agglutinin binders on compound microarrays, profiling panel, artefact control for SMM control-protein annotation, biochemical, small-molecule microarray, 635/667 nm fluorescence (AID 1140); conditions: WGA-A647 binding, 635 nm fluorescence, higher = more signal;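 further: score merges 667 nm feature emission with signal to noise over triplicate slides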
[20] = biological target: Luciferin 4-monooxygenase (Photinus pyralis) (UniProt P08659); assay: firefly luciferase enzyme inhibitors, primary screen, biochemical, luminescence, purified enzyme, 2006 set (AID 1141); conditions: SteadyGlo luminescence, 30 min, higher = more signal, called active from +8 up or from −8 down;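 further: cell-free assay with purified firefly luciferase at 100 ng per well in PBS; test concentration not given here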
Chain of Luciferin 4-monooxygenase (Photinus pyralis) (P08659 whole entry, looked up): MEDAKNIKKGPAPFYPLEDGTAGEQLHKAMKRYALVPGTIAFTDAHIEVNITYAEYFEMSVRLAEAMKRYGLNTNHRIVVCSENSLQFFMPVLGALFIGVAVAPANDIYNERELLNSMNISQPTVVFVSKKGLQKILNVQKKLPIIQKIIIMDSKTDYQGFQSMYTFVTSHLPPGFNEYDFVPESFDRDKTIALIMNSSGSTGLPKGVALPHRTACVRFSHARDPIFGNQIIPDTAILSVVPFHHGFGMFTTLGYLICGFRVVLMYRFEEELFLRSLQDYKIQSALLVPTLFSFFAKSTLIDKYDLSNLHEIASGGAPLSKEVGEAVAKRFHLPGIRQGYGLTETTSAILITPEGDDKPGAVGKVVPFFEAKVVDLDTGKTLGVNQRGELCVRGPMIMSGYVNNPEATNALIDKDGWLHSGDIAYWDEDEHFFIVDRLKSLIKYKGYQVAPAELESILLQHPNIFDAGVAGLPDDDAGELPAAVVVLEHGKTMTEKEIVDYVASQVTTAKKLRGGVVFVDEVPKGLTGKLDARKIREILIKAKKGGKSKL

Chain of Focal adhesion kinase 1 (Homo sapiens) (Q05397 whole entry, looked up): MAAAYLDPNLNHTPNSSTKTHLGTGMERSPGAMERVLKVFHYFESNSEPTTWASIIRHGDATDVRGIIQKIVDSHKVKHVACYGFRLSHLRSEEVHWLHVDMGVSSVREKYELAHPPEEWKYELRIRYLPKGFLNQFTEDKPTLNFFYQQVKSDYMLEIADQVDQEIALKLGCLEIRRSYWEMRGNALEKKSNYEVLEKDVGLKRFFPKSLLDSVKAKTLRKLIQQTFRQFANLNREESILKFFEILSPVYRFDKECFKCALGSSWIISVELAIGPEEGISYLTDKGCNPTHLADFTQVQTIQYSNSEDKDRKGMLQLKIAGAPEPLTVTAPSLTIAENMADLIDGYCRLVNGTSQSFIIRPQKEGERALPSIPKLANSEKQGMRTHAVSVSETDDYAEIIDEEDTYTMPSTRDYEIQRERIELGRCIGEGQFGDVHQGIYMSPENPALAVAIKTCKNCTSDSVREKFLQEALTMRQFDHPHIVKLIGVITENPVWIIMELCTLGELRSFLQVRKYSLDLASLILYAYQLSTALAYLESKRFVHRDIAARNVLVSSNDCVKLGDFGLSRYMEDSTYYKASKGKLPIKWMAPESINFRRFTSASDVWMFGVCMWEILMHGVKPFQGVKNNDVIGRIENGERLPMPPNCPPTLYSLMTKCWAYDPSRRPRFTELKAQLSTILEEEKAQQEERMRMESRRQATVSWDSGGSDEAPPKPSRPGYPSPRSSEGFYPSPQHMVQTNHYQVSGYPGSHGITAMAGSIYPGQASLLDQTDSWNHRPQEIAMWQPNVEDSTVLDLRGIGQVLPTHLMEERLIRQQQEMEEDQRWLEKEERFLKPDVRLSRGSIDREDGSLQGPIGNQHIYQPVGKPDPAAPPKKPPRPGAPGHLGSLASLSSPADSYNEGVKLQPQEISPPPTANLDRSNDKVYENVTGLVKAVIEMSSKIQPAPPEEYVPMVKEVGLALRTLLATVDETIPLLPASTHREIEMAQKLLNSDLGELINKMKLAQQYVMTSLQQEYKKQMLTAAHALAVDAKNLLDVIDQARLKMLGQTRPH
Chain of Concanavalin-A (Canavalia ensiformis) (P02866 whole entry, looked up): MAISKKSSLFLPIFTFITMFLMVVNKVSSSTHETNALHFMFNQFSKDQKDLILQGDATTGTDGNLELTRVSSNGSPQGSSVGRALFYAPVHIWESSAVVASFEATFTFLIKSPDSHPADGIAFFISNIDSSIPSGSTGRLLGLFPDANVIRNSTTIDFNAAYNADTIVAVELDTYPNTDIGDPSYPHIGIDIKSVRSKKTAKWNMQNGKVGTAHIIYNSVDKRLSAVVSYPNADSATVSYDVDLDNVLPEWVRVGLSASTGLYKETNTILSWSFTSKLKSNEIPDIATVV
Chain of Fibroblast growth factor 2 (Homo sapiens) (P09038 whole entry, looked up): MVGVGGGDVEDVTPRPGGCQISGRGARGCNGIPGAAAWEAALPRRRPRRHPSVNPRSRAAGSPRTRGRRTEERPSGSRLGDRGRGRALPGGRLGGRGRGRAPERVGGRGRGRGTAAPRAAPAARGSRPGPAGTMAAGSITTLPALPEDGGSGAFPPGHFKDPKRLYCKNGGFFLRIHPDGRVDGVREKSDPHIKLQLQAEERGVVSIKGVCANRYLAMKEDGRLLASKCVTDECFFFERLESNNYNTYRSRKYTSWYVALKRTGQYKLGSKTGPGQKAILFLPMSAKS
Chain of Albumin (Bos taurus) (P02769 whole entry, looked up): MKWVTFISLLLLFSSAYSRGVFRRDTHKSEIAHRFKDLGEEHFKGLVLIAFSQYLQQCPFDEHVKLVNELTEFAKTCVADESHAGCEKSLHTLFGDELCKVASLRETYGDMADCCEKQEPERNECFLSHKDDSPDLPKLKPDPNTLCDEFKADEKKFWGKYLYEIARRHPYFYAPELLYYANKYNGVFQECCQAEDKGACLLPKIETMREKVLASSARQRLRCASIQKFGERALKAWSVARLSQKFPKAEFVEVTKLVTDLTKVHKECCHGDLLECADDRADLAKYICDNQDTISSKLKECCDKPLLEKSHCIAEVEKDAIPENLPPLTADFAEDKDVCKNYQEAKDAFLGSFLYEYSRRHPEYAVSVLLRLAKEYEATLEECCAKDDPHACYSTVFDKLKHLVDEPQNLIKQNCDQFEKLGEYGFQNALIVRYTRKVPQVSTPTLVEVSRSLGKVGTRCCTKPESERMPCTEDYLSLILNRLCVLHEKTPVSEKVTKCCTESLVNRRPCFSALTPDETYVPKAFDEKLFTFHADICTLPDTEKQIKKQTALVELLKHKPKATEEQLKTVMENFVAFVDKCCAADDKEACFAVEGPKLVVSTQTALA
Chain of Follistatin (Homo sapiens) (P19883 whole entry, looked up): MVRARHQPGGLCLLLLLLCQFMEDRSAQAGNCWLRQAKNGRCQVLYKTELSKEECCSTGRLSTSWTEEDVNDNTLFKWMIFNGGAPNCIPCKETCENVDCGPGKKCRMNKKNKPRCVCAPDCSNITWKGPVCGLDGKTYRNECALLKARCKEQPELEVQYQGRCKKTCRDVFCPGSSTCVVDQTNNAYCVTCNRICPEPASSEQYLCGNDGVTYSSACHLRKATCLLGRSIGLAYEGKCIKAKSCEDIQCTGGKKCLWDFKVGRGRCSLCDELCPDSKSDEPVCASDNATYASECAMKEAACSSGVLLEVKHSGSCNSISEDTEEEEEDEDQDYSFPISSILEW

SMILES | composite z-score [1] | composite Z-score [2] | composite z-score [3] | composite z-score [4] | composite z-score [5] | composite z-score [6] | composite z-score [7] | composite z-score [8] | composite z-score [9] | composite z-score [10] | composite z-score [11] | composite z-score [12] | composite z-score [13] | composite z-score [14] | composite z-score [15] | composite z-score [16] | z-score [17] | composite z-score [18] | composite z-score [19] | z-score [20]
CN1C(=O)C2C=CC(C(O)COCc3ccccc3)N(Nc3ccc([N+](=O)[O-])cc3[N+](=O)[O-])C2C1=O (stereo not given) | 0.186 | 0.215 (inactive) | 0.0596 | 0.046 | 0.368 | 1.49 | 0.578 | 0.447 | -0.693 | -0.445 | -1.08 | 1.08 | 0.903 | -0.428 | -0.232 | 0.41 | 1.89 | -0.798 | 0.333 | -1.05 (inactive)
Cc1ccc(S[C@]2(C(=O)NC(C)C)CC(=O)N(Cc3ccccc3)[C@@H]2c2ccc(CO)cc2I)cc1 | -0.437 | -0.0142 (inactive) | -0.229 | -0.227 | 0.784 | 1.79 | 0.532 | 0.636 | -2.55 | -0.639 | -1.01 | -0.781 | -0.0673 | -0.771 | -1.35 | -0.409 | 1.32 | -1.64 | -1.09 | -0.629 (inactive)
CCCCC(=C=CC[C@H](O)c1cccc(OCCO)c1)C[C@H](O)c1cc(Cl)cc(Cl)c1O | 0.436 | 0.41 (inactive) | -0.0288 | -0.143 | 0.465 | 0.686 | -0.151 | 1.03 | 0.0963 | 1.04 | 0.172 | 0.559 | -0.0043 | 0.489 | 1.11 | 0.272 | 0.691 | 1.46 | 0.749 | -0.677 (inactive)
C=C(C(=O)CC[C@@H](OC(=O)c1ccccc1-c1ccccc1C(=O)O)c1ccc(OCCO)cc1)C(C)C | 0.0832 | -0.32 (inactive) | 0.169 | -0.0876 | 0.801 | 0.393 | -0.0004 | 0.929 | 0.639 | 0.94 | 1.19 | 0.977 | -0.118 | 0.691 | 1.2 | 1.77 | 0.58 | 1.26 | 0.889 | -2.66 (inactive)
CCCCCN1CC=CC23O[C@@H]4/C=C\CCCOC(=O)C4[C@H]2C(=O)N(CCCCCO)[C@@H]3C1=O (stereo not given in full) | -0.191 | -0.594 (inactive) | -0.233 | -0.182 | 0.777 | -1.89 | -0.682 | -0.178 | -0.801 | -0.691 | 0.163 | -0.766 | -0.565 | -0.832 | -0.38 | -1.11 | 0.27 | -0.0788 | -0.662 | -3.1 (inactive)
C[C@]1(C(=O)O)c2ccccc2C(=O)N(Cc2cc(C(F)(F)F)cc(C(F)(F)F)c2)[C@H]1c1ccc(CO)cc1 | 0.514 | 0.365 (inactive) | 0.0426 | -0.106 | 0.728 | 0.516 | -0.178 | 0.666 | -0.833 | 0.928 | -0.41 | -0.129 | 0.0797 | 0.844 | 0.82 | -0.354 | -0.401 | 1.02 | 0.861 | 1.01 (inactive)
Cc1c(NC(=O)/C(C#N)=C/C=C/c2ccc([N+](=O)[O-])cc2)c(=O)n(-c2ccccc2)n1C | 0.974 | 0.947 (inactive) | 0.144 | 0.0966 | 0.584 | 2.23 | 0.82 | 1.3 | 0.0495 | 1.04 | 2.04 | 1.18 | -0.0384 | 1.02 | 1.06 | 1.11 | 0.138 | 0.78 | 0.685 | -4.99 (inactive)
C=CCNC(=O)[C@H]1[C@@H]2C(=O)O[C@@H](c3ccccc3)[C@@H](c3ccccc3)N2[C@@H](c2ccc(O)cc2)[C@]12C(=O)Nc1ccc(C#CCC(C(=O)OC)C(=O)OC)cc12 | 0.0574 | -0.209 (inactive) | -0.217 | 0.0098 | 0.649 | 1.23 | 0.877 | 0.421 | 0.952 | -0.273 | 2.01 | 1.08 | 0.144 | -0.078 | 0.636 | 0.497 | 0.243 | 0.0372 | -0.0126 | -1.37 (inactive)
COC(=O)[C@@]1(Cc2ccccc2)[C@H]2c3cc(C(=O)N(C)C)n(Cc4nc5ccccc5[nH]4)c3C[C@H]2CN1C(=O)c1ccccc1 | 1.01 | 0.0729 (inactive) | 0.266 | 0.0576 | 0.826 | 3.44 | 0.972 | 1.24 | -0.538 | 1.09 | 1.85 | 1.24 | 0.872 | 1.03 | 0.804 | -0.378 | 0.157 | -0.414 | 0.779 | -1.77 (inactive)
CN(C)CCCCNC(=O)[C@H]1C[C@H]2C(=O)N[C@@H](CCCCN(C)C)C(=O)N2[C@H]1c1ccc(O)cc1 | -0.155 | 0.151 (inactive) | -0.0918 | -0.0262 | 0.518 | -0.28 | 0.224 | -0.093 | 1.15 | 0.224 | 1.01 | -0.102 | 0.129 | -0.803 | 1.19 | 0.988 | -0.0458 | 0.754 | 0.0466 | 0.47 (inactive)
O=C1NC(=O)C2C1C=CC(C(O)C1CCCCC1)N2Nc1ccccn1 (stereo not given) | 0.516 | 0.468 (inactive) | 0.0351 | -0.0422 | 0.827 | 1.36 | -0.636 | 0.233 | 0.342 | 0.898 | 0.279 | 0.688 | 0.113 | 0.177 | 0.597 | 0.205 | 0.517 | 0.119 | 0.149 | -0.224 (inactive)
